Test results: PubChem BioAssay (NCATS)

Molecular target: Cytochrome P450 3A4 (Homo sapiens) (UniProt P08684)
Experiment: qHTS Assay for Activators of Cytochrome P450 3A4 (AID 885); also: nearly all actives have a fitted effect of over 65% in size
Conditions: recombinant CYP3A4, Luciferin-PPXE luminescence, 60 min; series mostly up to 57.1 µM; activity change, positive = activation: at the top concentration; active = well fitted activation curve with a large enough effect; inconclusive = small, poorly fitted or top-dose-only effect; inactive = no such curve, though single readings can be large or run the other way
Method in brief: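 Human CYP3A4 dealkylates Luciferin-PPXE to luciferin, which luciferase detection converts to light. Substrate was at its KM (25uM), buffer 200mM KPO4, reaction 60 min at RT.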

Sequence of Cytochrome P450 3A4 (Homo sapiens) (P08684 whole entry, looked up): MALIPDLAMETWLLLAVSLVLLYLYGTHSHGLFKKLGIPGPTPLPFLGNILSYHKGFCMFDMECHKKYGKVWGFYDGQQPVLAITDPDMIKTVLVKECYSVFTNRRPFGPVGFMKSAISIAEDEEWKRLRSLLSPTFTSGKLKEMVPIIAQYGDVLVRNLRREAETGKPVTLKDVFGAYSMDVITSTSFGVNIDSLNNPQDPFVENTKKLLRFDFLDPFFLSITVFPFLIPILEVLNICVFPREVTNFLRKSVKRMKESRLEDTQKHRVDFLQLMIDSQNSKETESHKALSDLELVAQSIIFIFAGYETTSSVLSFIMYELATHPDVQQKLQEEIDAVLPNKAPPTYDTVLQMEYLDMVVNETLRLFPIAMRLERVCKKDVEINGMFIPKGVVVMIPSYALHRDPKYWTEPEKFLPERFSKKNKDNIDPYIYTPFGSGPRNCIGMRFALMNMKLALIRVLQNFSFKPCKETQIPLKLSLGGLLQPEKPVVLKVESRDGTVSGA

Activity change, positive = activation, inactive:
FC(F)(F)c1ccc(C2[C@H]3CN(Cc4ccc(-c5ccccc5)cc4)[C@H](c4ccccc4)C34CC2(c2ccccc2)C4)cc1 (stereo partly specified) -45%
COc1ccc(COC(=O)N/N=C2/C[C@@H](O)[C@@H](O)[C@@H]3[C@@H]4C(=O)N([C@@H](C)c5ccccc5)C(=O)[C@H]4CC[C@H]23)cc1 -54.4% [at 11.4 µM]
N#Cc1ccc(C23CC4(C2)[C@H](CN(P(=O)(c2ccccc2)c2ccccc2)[C@@H]4c2ccccc2)C3c2ccc(Cl)nc2)cc1 (stereo partly specified) -56.6%
COC(=O)C/C=C\[C@@H](C)[C@@H](CO)NS(=O)(=O)c1ccc(C)cc1 -37.6% [at 11.4 µM]
Cn1c(N)c(C(=O)COC(=O)c2cc(C3CC3)nc3ccccc23)c(=O)n(C)c1=O -48.2%
FC(F)(F)c1ccc(CN2C[C@@H]3C(c4ccccc4)C4(c5ccccc5)CC3(C4)[C@H]2c2ccccc2)cc1 (stereo partly specified) -53.9%
O=C1[C@H]2[C@H]3[C@H](O)[C@H](O)C/C(=N/OCc4ccccc4)[C@H]3CC[C@@H]2C(=O)N1Cc1ccc2c(c1)OCO2 -96.1% [at 11.4 µM]
CN1C[C@@H]2C(c3ccccc3)C3(c4ccccc4)CC2(C3)[C@H]1c1ccccc1 (stereo partly specified) -59.9%
COC(=O)[C@@H]1CC[C@H](C)[C@@H](c2ccc(C)cc2)N1C(=O)c1ccc(/C=N\O[C@@H](C)CN2CCCc3nc(C)c(C)cc32)cc1 -48.9% [at 11.4 µM]
COc1ccc(COC(=O)N/N=C2/C[C@@H](O)[C@@H](O)[C@@H]3[C@@H]4C(=O)N(C(C)(C)C)C(=O)[C@H]4CC[C@H]23)cc1 -30.7% [at 11.4 µM]
CCc1cc2c(nc1CC)CCN(CC/C(C)=N/OC[C@@H](O)COCc1ccco1)C2 -38.2% [at 11.4 µM]
C#CCCCO/N=C1/C[C@@H](O)[C@@H](O)[C@@H]2[C@@H]3C(=O)N(CCC(=O)OCC)C(=O)[C@H]3CC[C@H]12 -51% [at 11.4 µM]
COC(=O)c1ccc(CN2[C@@H]3C[C@@H](O)CC[C@@H]3C[C@H]2C(=O)OC)cc1 -59.2%
Clc1ccc(C2[C@H]3CN(Cc4ccc(-c5ccccc5)cc4)[C@H](c4ccccc4)C34CC2(c2ccccc2)C4)cn1 (stereo partly specified) -41.8%
CC(C)=CCC/C(C)=C/CO/N=C1/C[C@@H](O)[C@@H](O)[C@@H]2[C@H]3C(=O)N(c4ccc(F)cc4F)C(=O)[C@@H]3CC[C@@H]12 -30.2% [at 11.4 µM]
CC(C)=CCC/C(C)=C/CO/N=C1/C[C@@H](O)[C@@H](O)[C@@H]2[C@@H]3C(=O)N(Cc4ccccc4)C(=O)[C@H]3CC[C@H]12 -49.8% [at 11.4 µM]
CCC1=C2CC[C@H]3C(=O)N(CC)C(=O)[C@H]3[C@H]2[C@@]2(C)C(=NCC(=O)OC)OC(=O)N2C1=O -56.3%
CO[C@H]1COC(=O)[C@@H](Cc2ccccc2)NC(=O)[C@@H](C)COC(=O)C/C=C\[C@@H]1C -36.9% [at 11.4 µM]
COC(=O)[C@@H]1C[C@H]2CC[C@H](O)C[C@H]2N1Cc1ccccc1OS(=O)(=O)c1ccc(C)cc1 -69.9%
O=C1[C@H]2O[C@@H]2[C@@H](O)[C@H]2[C@H]1CCn1c(=O)n(Cc3cc4c(cc3Cl)OCO4)c(=O)n12 -36.7% [at 11.4 µM]
COC(=O)NC(/C(C(=O)OC)=C(\C)NCc1ccccc1)c1ccccc1 (stereo unspecified) -30.2% [at 11.4 µM]
CCC1=C2CC[C@H]3C(=O)N(CC(=O)OC)C(=O)[C@H]3[C@H]2[C@@]2(C)C(=O)N(CC3CC3)C(=O)N2C1=O -52.9%
CO[C@@H]1COC(=O)[C@H]2CCCN2C(=O)[C@@H](C)COC(=O)[C@H](COCc2ccccc2)NC(=O)C/C=C\[C@H]1C -38.2% [at 11.4 µM]
COc1ccc(COC(=O)N/N=C2/C[C@@H](O)[C@@H](O)[C@@H]3[C@H]4C(=O)N(c5ccc(F)cc5F)C(=O)[C@@H]4CC[C@H]23)cc1 -51.6% [at 11.4 µM]
CC(=O)OC[C@@H]1O[C@H](CCO/N=C(\C)CCN2CCc3nc(-c4ccccc4)c(-c4ccccc4)cc3C2)C=C[C@@H]1OC(C)=O -47.2% [at 11.4 µM]
C[C@H]1CC[C@H]2C(=O)N3[C@H](c4ccc(Br)cc4)[C@@H](C)CC[C@H]3C(=O)N2[C@@H]1c1ccc(Br)cc1 -43.1% [at 11.4 µM]
